NTR1 ag: agonists of human NTR1, primary screen, imaging, U2OS cells, beta-arrestin-GFP, high content; AID 493036, 2011; actives 0.17% (n = 330,000); activation, % at 20 µM; NTR1-U2OS beta-arrestin-GFP spot imaging, agonist mode; Neurotensin receptor type 1 (Homo sapiens), P30989;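 active = activation at or above 40% of the spot to cytoplasm intensity ratio, with at least 20 cells analyzed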;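 note: 0% = DMSO without peptide and 100% = 100 nM NTR1 peptide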
ABHD5-PLIN5 inh: ABHD5-PLIN5 interaction inhibitors, primary screen, cell lysate, split luciferase complementation, luminescence; Perilipin-5 (Homo sapiens) + 1-acylglycerol-3-phosphate O-acyltransferase ABHD5 (Homo …; Split G. princeps luciferase complementation, 4 h; inhibition, % at 4 µM; actives 0.78% (n = 360,000);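 active = inhibition above the mean inhibition across every tested compound plus 3 SD, cut at about 22% in these data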;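 note: 0% = DMSO only wells and the 100% control is not disclosed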
HTR2A ag: mouse Htr2a agonists via beta-arrestin recruitment, primary screen, cell-based, luminescence; AID 624169, 2012; CHO-K1 mHTR2A beta-arrestin complementation; percent of 30 µM serotonin response; actives 0.66% (n = 360,000); activation, % at 7.6 µM; 5-hydroxytryptamine receptor 2A (Mus musculus), P35363;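 active = activation above a run cutoff, the mean activation of all tested compounds plus 3 SD, cut at about 14% in these data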;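 note: 0% = plate median of compound wells and 100% = 30 µM serotonin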
Exocytosis inh: LAMP-1 surface exposure blockers, TALL-104 cells – cell-based, flow cytometry, MLPCN library, primary screen. actives 0.66% (n = 360,000). inhibition, % at 10 µM. TALL-104 LAMP-1 surface exposure; cells stimulated with thapsigargin and PMA. AID 651702, 2012;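 active = inhibition above about 55%, limit read from the data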
B2AR ag: beta2AR agonists driving receptor internalization, primary screen, cell-based, FAP fluorogen, flow cytometry; Beta-2 adrenergic receptor (Homo sapiens), P07550; Am2.2-beta2AR cells; response, % (no concentration beside the values); actives 0.43% (n = 340,000);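 active = response above a set limit, near 3 SD of response in nonfluorescent compounds, cut at about 42% in these data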
OPRM1 ag: OPRM1 agonists via beta-arrestin recruitment, confirmation, counter-screen for mouse HTR2A agonist project, cell-based, luminescence, single concentration; activation, % at 9.3 µM; actives 5.3% (n = 2,300); U2OS OPRM1 beta-arrestin PathHunter; DMSO 0%, DAMGO 9.3 µM 100%; shares compounds with HTR2A ag;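 active = mean activation above the mean of DMSO-only wells plus 3 SD, cut at about 0.5% in these data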
Target sequence (P35372 whole entry, looked up): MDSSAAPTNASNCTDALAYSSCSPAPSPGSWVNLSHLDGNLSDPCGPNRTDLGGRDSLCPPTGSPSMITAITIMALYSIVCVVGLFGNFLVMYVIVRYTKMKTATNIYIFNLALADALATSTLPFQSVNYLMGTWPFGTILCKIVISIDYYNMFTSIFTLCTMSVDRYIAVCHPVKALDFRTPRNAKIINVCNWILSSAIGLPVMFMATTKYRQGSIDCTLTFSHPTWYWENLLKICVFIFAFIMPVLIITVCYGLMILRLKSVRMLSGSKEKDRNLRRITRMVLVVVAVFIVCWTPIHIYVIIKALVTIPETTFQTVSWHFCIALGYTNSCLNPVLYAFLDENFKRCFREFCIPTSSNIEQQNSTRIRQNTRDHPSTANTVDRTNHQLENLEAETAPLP
m5-HT2A ag conf: mouse HTR2A agonists, beta-arrestin recruitment, confirmation, cell-based, luminescence, CHO-K1 PathHunter, triplicate; shares compounds with HTR2A ag; DMSO 0%, 30 µM serotonin 100%; activation, % at 7.6 µM; actives 19% (n = 2,300);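 active = mean activation across triplicates above the hit threshold derived in the original primary screen, cut at about 15% in these data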
Starred values were filed as active, the others as inactive; · = no result given; ! = not active in a repeat. Sampled rows, rich in hits. Any-hit rate of the full collection: about 2.3%.

SMILES | NTR1 ag | ABHD5-PLIN5 inh | HTR2A ag | Exocytosis inh | B2AR ag | OPRM1 ag | m5-HT2A ag conf
COc1ccc(CC(=O)O/N=C(\N)Cc2cccc3ccccc23)cc1OC | -1 | -3 | -4 | 4 | 5 | · | ·
CC(=O)c1ccc(N2CCN(C(=O)C3CCN(S(=O)(=O)c4ccc5c(c4)CC(C)N5C(C)=O)CC3)CC2)cc1 (configuration not stated) | 1 | 7 | 16* | -1 | -4 | 0 | 1
COC(=O)/C=C1\S/C(=N/N=C/c2ccccc2)NC1=O | -2 | -1 | -1 | 6 | 5 | · | ·
Cc1cc(C(C)(C)C)c(O)c(C)c1CC1=NCCN1 | 4 | 4 | 32* | 0 | -6 | -1 | 41*
c1ccc(-c2noc(CSc3nnc(Cc4cccs4)n3-c3ccccc3)n2)cc1 | 5 | -2 | -3 | 8 | 2 | · | ·
CCCNC(=O)COc1coc(CN2CCN(c3ccc(F)cc3)CC2)cc1=O | 0 | -5 | 0 | 3 | -3 | · | ·
O=C(NCc1ccc2c(c1)OCO2)C1CCC(CNc2c(N3CCCC3)c(=O)c2=O)CC1 (configuration not stated) | -2 | 8 | 14* | -6 | 4 | 0 | -2
Cc1ccc2c(c1)S/C(=C\c1cccc[n+]1C)N2CCO | 1 | 1 | -1 | -4 | -72 | · | ·
Cc1cccc(NS(=O)(=O)c2ccc3c(c2)CCC(=O)N3)c1 | 3 | -2 | 16*! | -1 | 1 | 0 | 5
Cc1ccc(NC(=O)c2cccc(NC(=O)CC3SC(N4CCCCC4)=NC3=O)c2)nc1 (configuration not stated) | 1 | 4 | -3 | 7 | -10 | · | ·
CCC(=O)N1CCc2cc(S(=O)(=O)CCC(=O)N3CCN(c4ccc(F)cc4)CC3)ccc21 | 0 | -7 | 0 | -2 | -27 | · | ·
Cc1ccc(-c2nc(=S)c3c(n2Cc2cccnc2)CC(C)(C)OC3)cc1 | 2 | -13 | -1 | 5 | -3 | · | ·
CN1CCN(S(=O)(=O)c2cccc(C(=O)NCc3ccc(Cl)cc3)c2)CC1 | 1 | -3 | -2 | 2 | -5 | · | ·
CCN(CC)c1ccc(NC(=O)C2=CCN(S(=O)(=O)c3ccc(F)cc3)CC2)c(C)c1 | 7 | -8 | 17* | -3 | 0 | -1 | -6
CN(CC(=O)Nc1ccc(Cl)cc1)CC(=O)N1CCc2ccccc21 | · | -7 | 17* | 0 | · | 0 | 2
Cc1ccc(NC(=O)CSc2nnc(Cn3c(=O)sc4ccccc43)n2C)cc1 | 5 | -3 | -1 | -6 | 6 | · | ·
O=C1CN(C(=O)c2ccc(Cl)c(S(=O)(=O)N3CCc4ccccc43)c2)c2ccccc2N1 | 5 | 4 | 1 | -1 | -15 | · | ·
CCC(=O)Nc1nnc(SCc2cccc(F)c2)s1 | 2 | 3 | 21* | 1 | -1 | -1 | -5
CCCN(C(=O)C1=COCCO1)c1c(N)n(Cc2ccccc2)c(=O)[nH]c1=O | 1 | -3 | 3 | 2 | -2 | · | ·
N#CC1(Nc2ccc3ccccc3c2)CCCC1 | · | -4 | 5 | 0 | 12 | · | ·
CCCc1cc(NCCCN2CCOCC2)n2c(nc3ccccc32)c1C#N | 2 | 0 | 32* | 0 | -10 | 0 | 0
COc1ccc(-c2oc3c(c2C#CC(C)(C)O)C(OCCO)CC3)cc1 (configuration not stated) | · | -2 | -3 | 8 | · | · | ·
CN1CCc2cc(O)c(O)cc2C(c2ccccc2)C1 (configuration not stated) | -1 | -1 | 17* | -4 | 1 | 0 | 78*
Cc1cc(C)c(O)c(-c2n[nH]c3c2C(c2cccc(O)c2)N(Cc2ccco2)C3=O)c1 (configuration not stated) | 9 | -6 | 99* | 0 | 6 | 0 | 57*
COc1cc(Cl)c(S(=O)(=O)N2CCOCC2)cc1Cl | 2 | 6 | 15* | -2 | 2 | 0 | -4
SMILES | NTR1 ag | ABHD5-PLIN5 inh | HTR2A ag | Exocytosis inh | B2AR ag | OPRM1 ag | m5-HT2A ag conf
COc1ccc(/C=C2/CCOC2=O)cc1 | 0 | 0 | 1 | -2 | 1 | · | ·
CCOC(=O)CC1(NC(=O)c2cc(COc3cccc(OC)c3)on2)CCCCC1 | 2 | -3 | 15* | -1 | 5 | -1 | -5
O=C(Nc1ccc(-c2n[nH]c(=S)o2)cc1)c1ccccc1Cl | 1 | -3 | 17* | 2 | -11 | -1 | 5
COCCN(Cc1ccccc1)C(=O)c1ccc(C(=O)c2ccccc2)cc1 | 2 | 12 | 22* | 6 | -3 | 0 | -2
CC1=C(C(=O)N(C(C)C)C(C)C)CC(CC(=O)NCCN2CCOCC2)C(=O)N1CCC1=CCCCC1 (configuration not stated) | · | 0 | 16* | -2 | · | 0 | -4
CC1CCN=C(N)S1 (configuration not stated) | 1 | 4 | 16* | 4 | -4 | 0 | 0
Cc1ccc(C(=O)c2nc(C(=O)NCCO)nc3ccccc23)cc1 | -1 | -4 | 16* | 1 | -7 | -1 | -3
CCNc1nc(NC(C)(C)C)nc(N2CCCCC2)n1 | 15 | -1 | -5 | 4 | 15 | · | ·
COc1ccc(-c2nnc3n2N=C(C)CS3)cc1 | 1 | -1 | 3 | -1 | 4 | · | ·
Cc1ccc(NC(=O)NC(=O)COC(=O)c2ccc(O)cc2O)c(C)c1 | · | -4 | 15* | -6 | · | 0 | -1
O=C(CSc1nnc(-c2c[nH]c3ccccc23)n1C1CC1)NC1CCS(=O)(=O)C1 (configuration not stated) | · | 6 | -8 | -1 | · | · | ·
Cc1noc(C)c1CN1C(=O)c2cccc([N+](=O)[O-])c2C1=O | 1 | -2 | 14* | -2 | 7 | 0 | 0
CCN1CCN(C(CNS(=O)(=O)c2ccc(OC)cc2)c2cccnc2)CC1 (configuration not stated) | -1 | 5 | 15* | -1 | 5 | -1 | -5
O=C(Nc1cccc2ccccc12)OCc1ccccc1 | · | -1 | -7 | -16 | -6 | · | ·
COc1ccc(OC(C)C(=O)N2CCCc3ccccc32)cc1 (configuration not stated) | 0 | -7 | 1 | 2 | 9 | · | ·
